Sampled rows, rich in hits. Any-hit rate of the full collection: about 10%.
HP1b chromo inh: blocks HP1-beta chromodomain binding to methylated histone tails; P83916; AlphaScreen HP1-beta / biotin-H3K9me3 peptide binding; Potency, µM (top dose mostly 114 µM), most hits filed as inhibitors; actives 0.56% (n = 390,000); AID 540317; further: nearly all actives have a fitted effect of over 70% in size
Target sequence (P83916 whole entry, looked up): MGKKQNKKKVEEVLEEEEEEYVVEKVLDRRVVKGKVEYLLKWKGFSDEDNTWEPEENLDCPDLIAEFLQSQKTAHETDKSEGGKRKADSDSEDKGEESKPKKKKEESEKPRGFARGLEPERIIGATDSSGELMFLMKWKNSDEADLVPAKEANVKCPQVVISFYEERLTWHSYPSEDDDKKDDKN
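HP1-beta protein (50 nM final) preincubated 30 min at room temperature with biotinylated H3(1-18)K9me3 peptide (50 nM) in PBS pH 7.4, 0.01% Tween-20, then compound added for 30 min. AlphaScreen streptavidin donor/nickel chelate acceptor beads (10 ug/mL final), 30 min dark, luminescence read.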
JMJD2A Tudor inh: inhibitors of human JMJD2A Tudor domain. AID 504339. Potency, µM (series often up to 114 µM), most hits filed as inhibitors. actives 4.4% (n = 390,000). AlphaScreen JMJD2A-Tudor / H3K4me3 peptide binding. O75164; further: nearly all actives have a fitted effect of over 50% in size
G9a block: blocks human histone lysine methyltransferase G9a. G9a H3K9 monomethylation, AlphaScreen, 2 h. Potency, µM (highest dose often 102 µM), actives largely listed as inhibitors. actives 8.8% (n = 350,000). AID 504332; further: nearly all actives have a fitted effect of over 75% in size
Target sequence (Q96KQ7 913-1193 limits assumed): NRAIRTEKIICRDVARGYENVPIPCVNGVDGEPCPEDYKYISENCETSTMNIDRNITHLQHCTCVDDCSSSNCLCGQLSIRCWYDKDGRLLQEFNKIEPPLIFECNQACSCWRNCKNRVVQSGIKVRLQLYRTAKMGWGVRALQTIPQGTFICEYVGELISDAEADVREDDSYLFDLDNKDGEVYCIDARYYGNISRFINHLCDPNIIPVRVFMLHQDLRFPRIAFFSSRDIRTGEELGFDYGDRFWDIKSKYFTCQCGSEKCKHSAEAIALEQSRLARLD
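AlphaScreen detection with an anti-monomethyl H3K9 antibody quantified product after a 2 h room-temperature reaction containing 500 nM biotinylated H3K9 peptide, 20 µM SAM and 20 nM enzyme, which had been preincubated 15 min with compound.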
BAZ2B block: blocks human BAZ2B; AlphaScreen BAZ2B-H3K14Ac peptide displacement; Potency, µM (top dose mostly 114 µM), actives largely listed as inhibitors; actives 4.4% (n = 360,000); Q9UIF8; further: nearly all actives have a fitted effect of over 60% in size
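In this displacement format the biotinylated H3(5-23) peptide acetylated at Lys14 serves as ligand at 50 nM, with BAZ2B at 50 nM in PBS pH 7.4 containing 0.01% Tween-20. Donor and acceptor beads are 10 ug/mL final.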
CtBP-E1A blk: inhibitors of CtBP/E1A interaction; AlphaScreen GST-E1A/His-CtBP binding, 1536-well; active compounds read low; activity change, % (test concentration not listed); AID 651724; actives 0.49% (n = 340,000); in the data active means activity change below about -65%; inconclusive means mostly about -30% to -63%
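Steps: dispense buffer (Tris pH 8.0, NaCl 300 mM, TCEP 1 mM, BSA, Tween 20); add 5X protein mix (GST-E1A, His-CtBP, 125 nM each); pin 23 nL compound; 2 h at 37 °C, dark; add 5X beads (50 ug/mL); 1 h; read.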
Six1-Eya2 blk: blocks human Six1 binding to Eya2; AlphaScreen GST-Six1/His-Eya2 binding, biochemical; active compounds read low; Q15475+O00167; activity change, % (test concentration not listed); actives 0.56% (n = 360,000); AID 651725; in the data active means activity change below about -65%; inconclusive means mostly about -30% to -63%
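Compounds are tested against tagged Six1 and Eya2 proteins bridged by glutathione donor and nickel acceptor beads; after a one-hour incubation at 37 °C without light, AlphaScreen emission is recorded.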
Hits are given with their value; i = inactive; ? = inconclusive; nt = not tested or not shown; ! = not confirmed by another sample; [ ] = dose if it differs, or a comment. Unless noted, the call rests on the fitted dose curve; in most records, active means well fitted inhibition curve with a large enough effect; inconclusive means small, poorly fitted or top-dose-only effect; inactive means no such curve, though single readings can be large or run the other way.

SMILES	HP1b chromo inh	JMJD2A Tudor inh	G9a block	BAZ2B block	CtBP-E1A blk	Six1-Eya2 blk
Nc1cc(N)cc(-c2nc3ccccc3o2)c1	i	?	nt	nt	i	i
Cc1cc(C=O)c(C)n1-c1ccc(Oc2ccc([N+](=O)[O-])cn2)cc1	i	i	i	?	i	i
CC(C)C[C@@H](CNCC(=O)[C@H](CC(C)C)NC(=O)c1[nH]cnc1C(=O)N[C@@H](C)CN)NC(=O)c1nc[nH]c1C(=O)N[C@@H](CC(C)C)C(=O)O	i	56.2µM	nt	nt	i	i
Cc1cc(OCC(=O)N2CCCC2)cc(C)c1Cl	i	i	1.26µM	i	i	i
COc1ccc(/C=C/C(=O)OCC(=O)NCc2ccco2)cc1OC	i	i	i	?	i	i
Cc1ccc(C)c(NC(=O)N2CCN3CCCCC3C2)c1 (stereo not drawn)	i	i	?	i	nt	nt
CCOc1ccc(CNS(=O)(=O)c2cc3c(cc2C)NC(=O)CO3)cc1OC	i	i	i	i	nt	nt
COC(=O)C1=C(C)OC(N)=C(C#N)C1c1ccccc1F (stereo not drawn)	i	i	i	i	i	i
NC(=O)c1sc2nc(-c3cccs3)ccc2c1N	i	i	35µM	i	i	i
CC(=O)C1=C(C)OC(N)=C(C#N)C1c1cc([N+](=O)[O-])ccc1Cl (stereo not drawn)	i	i	nt	i	i	i
COc1cccc(C2c3[nH]c4ccccc4c3CCN2CCCn2cccn2)c1 (stereo not drawn)	i	i	?	?	i	i
COC(=O)c1ccc(Cl)cc1NC(=O)NCc1c(-n2cccc2)sc2c1CCCC2	i	i	i	i	nt	nt
Cc1ccc(C(NC(=O)N2CC(C)OC(C)C2)C(Cl)Cl)cc1F (stereo not drawn)	i	i	79.4µM	i	i	i
Cc1ccc(C)c(NC(=O)C(=O)NCCc2csc3nc(-c4ccccc4C)nn23)c1	i	i	i	i	nt	nt
Cc1ccc2ccc(S(=O)(=O)NCc3ccco3)cc2c1	i	i	35µM	i	i	i
CC(=O)Nc1ccc(NC(=O)C2CCN(S(=O)(=O)c3ccc4c(c3)OCCO4)CC2)cc1	i	i	18µM	i	i	i
Cc1ccc(C(c2c(O)cc(C)n(Cc3ccco3)c2=O)N2CCC(C)CC2)cc1 (stereo not drawn)	i	i	?	i	nt	nt
CS(=O)(=O)N(Cc1ccccc1)c1ccc(C(=O)Nc2cccc(Cl)c2)cc1	i	i	i	i	nt	nt
Cc1cc(C(=O)N2CCCC(N3CCN(c4cccc(C(F)(F)F)c4)CC3)C2)no1 (stereo not drawn)	i	i	i	i	i	i
COc1cc(Cl)c(C)cc1NC(=O)c1cc2c(=O)oc3ccccc3c2s1	i	i	i	i	nt	nt
CC(C)(C)c1ccc(CSc2nnc(-c3ccccn3)n2Cc2ccco2)cc1	i	i	i[12.7 µM]	?	i	i
Cc1cccc(CS(=O)(=O)c2cn(CC(=O)N3CCOCC3)c3ccccc23)c1	i	i	10µM	i	i	i
CN(C)S(=O)(=O)c1ccc2c(c1)/C(=C/c1cc3c([nH]1)CCCC3)C(=O)N2	i	i	11.2µM!	i	i	i
CC1CC(C)(C)CC2(C1)NC(=O)N(CC(=O)NCc1ccccc1F)C2=O (stereo not drawn)	i	i	i[0.501 µM]	i	i	i
O=C(NC(=S)Nc1ccccc1C(=O)O)c1ccc2ccccc2c1	i	i	28µM	i	i	i
SMILES	HP1b chromo inh	JMJD2A Tudor inh	G9a block	BAZ2B block	CtBP-E1A blk	Six1-Eya2 blk
COCCNC(=S)NNc1cccc(C(=O)O)c1	?	10µM	10µM	nt	i	i
CCOC(=O)C1=C(Cc2ccc(OC)cc2)C(=O)c2ccccc2C1=O	18µM	40µM	2.8µM	22µM	i	i
COc1ccc(OC)c(Nc2nc(-c3c(C)nc4ncccn34)cs2)c1	i	?	28.2µM	?	-82.1	?
Cc1ccc(S(=O)(=O)Cc2ccc(C(=O)N3CCN(c4cc(C)ccc4C)CC3)o2)cc1	i	?	i	56.2µM	i	i
CCOC(=O)c1cc2c(=O)n3ccccc3nc2n(C)c1=NC(=O)c1c(-c2ccccc2Cl)noc1C	i	i	i	i	nt	nt
O=S(=O)(Nc1ccccc1)c1ccc(NS(=O)(=O)c2c(F)cccc2F)cc1	i	i	50µM	i	i	i
CCc1ccc(OCC(=O)Nc2ncn[nH]2)c(Br)c1	i	i	i	89.1µM	nt	nt
Cc1cc(-n2c(C)cc(C(=O)CN3C(=O)NC4(CCCCCC4)C3=O)c2C)no1	i	i	i[2.33 µM]	?	i	i
O=C1NC(=S)S/C1=C/c1ccc(OC(=O)c2ccco2)cc1	i	?	i	79µM	i	i
COc1cccc([C@@H]2Oc3ccc(OC)cc3C(=O)[C@H]2OC(=O)Nc2cc(OC)c(OC)c(OC)c2)c1	i	?	?	i	i	i
Cc1nn(CC(=O)N2CCC(C)CC2)c(=O)c2cc3sccc3n12	i	i	i	i	nt	nt
Cc1cc(-c2sccc2C)nc(-n2cccc2)n1	i	i	i[12.7 µM]	i	i	i
CN(C)c1ccc(C(CNS(=O)(=O)c2ccc([N+](=O)[O-])cc2)N2CCOCC2)cc1 (stereo not drawn)	i	?	i[0.501 µM]	?	i	i
COCCNc1ncnc2ccc(-c3ccccc3C(F)(F)F)cc12	nt	nt	i[0.501 µM]	nt	nt	nt
Cc1ccc2c(c1)C(c1ccccc1)N(C(=O)c1ccc(Br)o1)CC(=O)N2 (stereo not drawn)	i	?	40µM	?	i	i
COC(=O)C(=O)/C=C(\O)c1c(C)cc(C)cc1C	i	?	18µM	79µM	i	i
CCOC(=O)c1c(NC(=O)c2cc(=O)c3cc(C)cc(C)c3o2)sc(C)c1C	i	i	i	i	nt	nt
Cc1ccc2cc(C(=O)O)c(C)nc2c1	i	i	50.1µM	?	i	i
O=C(NCCCN1CCOCC1)c1onc(CSc2nc3ccccc3[nH]2)c1C(=O)NCCCN1CCOCC1	i	i	50µM	i	?	i
CCc1ccc(S(=O)(=O)ON2C(=O)c3ccccc3C2=O)cc1	35.5µM	50.1µM	?	?	i	i
Nn1c(SCC(=O)Nc2ccc3c(c2)OCO3)nnc1-c1cccc(Cl)c1	i	i	i	i	i	i
O=C(COC(=O)c1ccccc1)NCc1ccco1	i	?	i	50.1µM	i	i
Cc1cc(S(=O)(=O)Nc2ccc3oc4c(c3c2)CCCC4)ccc1Cl	i	i	?	i	nt	nt
Cc1cccc(C)c1OCCn1c(CCNC(=O)C2CCCCC2)nc2ccccc21	i	i	i	i	nt	nt
CN(CCCc1cnc[nH]1)C(=S)NCCCN(Cc1ccc(Cl)cc1)c1ccc(Br)cn1	?	31.6µM	nt	nt	nt	nt
SMILES	HP1b chromo inh	JMJD2A Tudor inh	G9a block	BAZ2B block	CtBP-E1A blk	Six1-Eya2 blk
CCc1ccccc1NNC(=O)c1snnc1C	i	i	2.8µM	i	i	i
Cc1ccc(S(=O)(=O)NCc2ccco2)cc1C(N)=O	i	25µM	i	i	i	i
CCCC1(c2ccccc2)NC(=O)N(CC(=O)N(C)Cc2c(F)cccc2Cl)C1=O (stereo not drawn)	i	25.1µM	i	i	i	i
CCCN1CCN(C(=O)Cn2ncc3c4ccccc4n(Cc4cccc(Cl)c4)c3c2=O)CC1	i	i	i	i	nt	nt
O=[N+]([O-])c1c(NCCCO)cc(SCc2ccco2)c2nonc12	i	i	8.9µM	?	i	i
CCOC(=O)C(CC)Sc1nc2c(c(=O)[nH]c(=O)n2C)n1C/C=C(/C)Cl (stereo not drawn)	i	18µM	?	i	i	i

Screening results (PubChem)
